# Laboratory results reported in PubChem BioAssay (EPA / NIEHS).
# The source made the active and inactive calls. Rule for the calls: active = hit-call score of the fitted dose curve at least 0.9, where 1 is the maximum; inactive = score below 0.9.
# Experiments:
# [1] = CCTE_Padilla_ZF_Score.General: CCTE's 144 Hour Post-fertilization zebrafish Assay Score for General Malformation, Padilla Lab (AID 2284411)
# Outline: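 Wild-type zebrafish embryos were plated singly at 6-8 hpf in 10% Hanks' and exposed in sealed wells at 26C until rinsed on 5 dpf. At 6 dpf two blinded assessors scored mortality, hatching and malformations by stereomicroscopy; gain-of-signal versus DMSO.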
# [2] = Tanguay_ZF_120hpf_AXIS: Oregon State University Tanguay Lab 120 Hour Post-fertilization zebrafish Assay for Axial Malformation (AID 2284398)
# Outline: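 Dechorionated 5D wild-type zebrafish embryos exposed statically, one per well, from 6 to 120 hpf at 28C, 0.64% DMSO. Axial malformation scored as present/absent by brightfield microscopy at 120 hpf; dead embryos not scored.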
# [3] = Tanguay_ZF_120hpf_MORT: Oregon State University Tanguay Lab 120 Hour Post-fertilization zebrafish Assay for Mortality (AID 2284399)
# Outline: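 Dechorionated wild-type Tropical 5D zebrafish embryos, one per well from 6 hpf, static exposure to 120 hpf at 28C in sealed dark plates, 0.64% DMSO final. Mortality scored as binary by brightfield at 24 and 120 hpf.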
# [4] = Tanguay_ZF_120hpf_EDEM: Oregon State University Tanguay Lab 120 Hour Post-fertilization zebrafish Assay for Edema Malformation (AID 2284400)
# Outline: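 Dechorionated Tropical 5D wild-type embryos, one per well, statically exposed from 6 to 120 hpf at 28C in 0.64% DMSO. Edema scored present/absent by brightfield microscopy at 120 hpf; dead embryos not scored; fit versus DMSO.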
# [5] = Tanguay_ZF_120hpf_BRN: Oregon State University Tanguay Lab 120 Hour Post-fertilization zebrafish Assay for Brain Region Malformation (AID 2284402)
# Outline: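 Dechorionated wild-type Tropical 5D zebrafish embryos exposed statically from 6 to 120 hpf at 28C, one per well, 0.64% DMSO final. Brain malformation scored at 120 hpf by brightfield as present/absent; dead embryos not scored.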
# [6] = Tanguay_ZF_120hpf_TCHR: Oregon State University Tanguay Lab 120 Hour Post-fertilization zebrafish Assay for Touch Responsive (AID 2284403)
# Outline: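 Dechorionated Tropical 5D wild-type zebrafish embryos, one per well from 6 hpf, were statically exposed to 120 hpf at 28 °C (0.64% DMSO). Touch response was scored present/absent at 120 hpf and not scored in dead larvae.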
# [7] = Tanguay_ZF_120hpf_ANY: Oregon State University Tanguay Lab 120 Hour Post-fertilization zebrafish Assay for Any Mortality and Malformation (AID 2284404)
# Outline: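 Dechorionated Tropical 5D wild-type embryos, one per well from 6 hpf, static exposure in sealed, dark plates at 28C until 120 hpf, 0.64% DMSO final. Brightfield scoring of mortality and malformations as binary presence/absence, pooling 13 morphology endpoints.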
# [8] = CCTE_Padilla_ZF_Score.Craniofacial: CCTE's 144 Hour Post-fertilization zebrafish Assay Score for Craniofacial Malformation, Padilla Lab (AID 2284405)
# Outline: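 Wild-type zebrafish embryos (with chorions), one per well in 10% Hanks', were dosed at 6–8 hpf in sealed plates and kept at 26C. They were rinsed at 5 dpf. At 6 dpf two blinded assessors scored craniofacial malformations by brightfield stereomicroscopy.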
# [9] = CCTE_Padilla_ZF_Score.Edema: CCTE's 144 Hour Post-fertilization zebrafish Assay Score for Edema Malformation, Padilla Lab (AID 2284406)
# Outline: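 Wild-type zebrafish embryos, one per well in Hanks' solution, dosed at 6-8 hpf, sealed and reared at 26C on a 14:10 h cycle; rinsed on 5 dpf. At 6 dpf, blinded assessors scored edema by stereomicroscopy.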
# [10] = CCTE_Padilla_ZF_Score.Spine: CCTE's 144 Hour Post-fertilization zebrafish Assay Score for Spine Malformation, Padilla Lab (AID 2284407)
# Outline: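 Wild-type zebrafish embryos, one per well in Hanks' solution, dosed at 6–8 hpf in sealed plates at 26C, 14:10 h light:dark; rinsed at 5 dpf. Two blinded assessors scored spinal defects by stereomicroscopy at 6 dpf; fitted versus DMSO.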
# [11] = CCTE_Padilla_ZF_Score.Swim_bladder: CCTE's 144 Hour Post-fertilization zebrafish Assay Score for Swim Bladder Malformation, Padilla Lab (AID 2284408)
# Outline: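 Wild-type zebrafish embryos, one per well in 10% Hanks', dosed at 6–8 hpf, sealed, reared at 26C and rinsed at 5 dpf. Blinded assessors scored uninflated swim bladder by stereomicroscopy at 6 dpf, relative to DMSO.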
# [12] = CCTE_Padilla_ZF_Score.Position: CCTE's 144 Hour Post-fertilization zebrafish Assay Score for Position, Padilla Lab (AID 2284409)
# Outline: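 Wild-type zebrafish embryos (with chorions) exposed singly from 6–8 hpf in sealed wells of Hanks' solution at 26C, rinsed at 5 dpf. At 6 dpf, blinded assessors scored abnormal water-column position by brightfield stereomicroscopy, relative to DMSO.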
# [13] = CCTE_Padilla_ZF_Score.Living: CCTE's 144 Hour Post-fertilization zebrafish Assay Score for Viability, Padilla Lab (AID 2284410);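 note: larval death at 6 dpf judged by absent heartbeat or coagulation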
# Outline: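 Wild-type zebrafish embryos were exposed singly from 6–8 hpf in sealed wells of Hanks' solution at 26C, then rinsed at 5 dpf. At 6 dpf, blinded assessors scored mortality (no heartbeat or coagulation) by stereomicroscopy, fitted against DMSO.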
# [14] = CCTE_Padilla_ZF_Score.Tail: CCTE's 144 Hour Post-fertilization zebrafish Assay Score for Tail Malformation, Padilla Lab (AID 2284414)
# Outline: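 Wild-type zebrafish embryos, one per well in 200 uL 10% Hanks', dosed at 6-8 hpf, sealed, and kept at 26 C on a 14:10 h light cycle. Chemical was rinsed out at 5 dpf. Blinded brightfield scoring of tail defects followed at 6 dpf.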
# [15] = CCTE_Padilla_ZF_Score.Blood_pooling: CCTE's 144 Hour Post-fertilization zebrafish Assay Score for Blood Pooling, Padilla Lab (AID 2284415)
# Outline: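 Wild-type outbred zebrafish embryos, one per well in 10% Hanks', exposed from 6–8 hpf in sealed plates at 26C on 14:10 h light:dark, rinsed at 5 dpf. Blinded stereomicroscope scoring of blood pooling at 6 dpf; gain-of-signal versus DMSO.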
# [16] = CCTE_Padilla_ZF_Score.Any: CCTE's 144 Hour Post-fertilization zebrafish Assay Score for Any Mortality or Malformation, Padilla Lab (AID 2284416)
# Outline: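 Wild-type zebrafish embryos with chorions, one per well in 10% Hanks' from 6–8 hpf, dosed in sealed plates at 26 C, 14:10 h light:dark; rinsed at 5 dpf; blinded scoring at 6 dpf for death or malformation, versus DMSO.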
# [17] = test system: SRY-box transcription factor 17 (SOX17) Protein Expression, Deisenroth Lab, SOX17 (gene 64321); assay: CCTE_Deisenroth_DEVTOX-GLR_Endo_SOX17: CCTE's DevTox GLR-Endo Assay Evaluation of SRY-box transcription factor 17 (SOX17) Protein Expression, Deisenroth Lab (AID 2284413)
# Outline: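 RUES2-GLR human pluripotent cells were differentiated toward endoderm for 48 h and received two compound doses 24 h apart (1 nM - 200 uM, 10 points). High-content imaging of fixed cells gave the percent SOX17+ cells per cell count, expressed as percent change versus 0.2% DMSO.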
# [18] = test system: Brachyury (BRA) Protein Expression, TBXT (gene 6862); assay: CCTE_Deisenroth_DEVTOX-GLR_Endo_BRA: CCTE's DevTox GLR-Endo Assay Evaluation of Brachyury (BRA) Protein Expression, Deisenroth Lab (AID 2284417)
# Outline: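 Percent BRA+ (mesoderm) RUES2-GLR cells after 48 h differentiation with two exposures, 1 nM - 200 uM; 0.2% DMSO control subtracted.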
# [19] = CCTE_Deisenroth_DEVTOX-GLR_Endo_CellCount: Viability Assessment in CCTE's DevTox GLR-Endo Assay, Deisenroth Lab (AID 2284420)
# Outline: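 Nuclei counted by fluorescence microscopy as a surrogate for cell number, expressed as percent change relative to 0.2% DMSO control. Human RUES2-GLR cells, 48 h differentiation, dosed twice; 1 nM - 200 uM series.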
# [20] = test system: SRY-box transcription factor 2 (SOX2) Protein Expression, Deisenroth Lab, SOX2 (gene 6657); assay: CCTE_Deisenroth_DEVTOX-GLR_Pluri_SOX2: CCTE's DevTox GLR-Pluri Assay Evaluation of SRY-box transcription factor 2 (SOX2) Protein Expression, Deisenroth Lab (AID 2284428)
# Outline: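 RUES2-GLR (human pluripotent), 48 h post-dosing, 2 exposures q24h, 1 nM–200 uM 10-pt. Fixed, nuclear dye, high-content imaging 5 fields/well. Endpoint: % SOX2+ cells (SOX2+/total count) vs 0.2% DMSO; n≥4.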
smiles,measurement,setting,value
CCCCCCCO,outcome,[1],inactive
c1ccc2c(c1)[nH]c1ccccc12,outcome,[1],inactive
C[N+](C)(C)CCCNS(=O)(=O)C(F)(F)C(F)(F)C(F)(F)C(F)(F)C(F)(F)C(F)(F)C(F)(F)C(F)(F)F,outcome,[2],inactive
same,outcome,[3],inactive
same,AC50,[4],67.1 µM (active)
same,outcome,[5],inactive
same,outcome,[6],inactive
same,AC50,[7],80 µM (active)
same,outcome,[8],inactive
same,outcome,[9],inactive
same,outcome,[10],inactive
same,outcome,[11],inactive
same,outcome,[12],inactive
same,AC50,[13],50.1 µM (active)
same,outcome,[1],inactive
same,outcome,[14],inactive
same,outcome,[15],inactive
same,AC50,[16],26.2 µM (active)
CC1(C)[C@@H]2CC[C@@]1(C)C(=O)C2,outcome,[17],inactive
same,outcome,[18],inactive
same,outcome,[19],inactive
same,outcome,[20],inactive
CCCCCCOC(=O)CCCCC(=O)OCCCCCC,outcome,[1],inactive
C=CC(=O)OCCCCCCCC(C)C,outcome,[1],inactive
C=CCCCCCCCCC=O,outcome,[1],inactive
C=CC(=O)NC(C)(C)C,outcome,[1],inactive
CCCCCCC=O,outcome,[1],inactive
c1ccc2sc(SSN3CCOCC3)nc2c1,outcome,[1],inactive
O=C(O)C(F)(F)C(F)(F)C(F)(F)C(F)(F)C(=O)O,outcome,[2],inactive
same,outcome,[3],inactive
same,outcome,[4],inactive
same,outcome,[5],inactive
same,outcome,[6],inactive
same,outcome,[7],inactive
same,outcome,[8],inactive
same,outcome,[9],inactive
same,outcome,[10],inactive
same,outcome,[11],inactive
same,outcome,[12],inactive
same,outcome,[13],inactive
same,outcome,[1],inactive
same,outcome,[14],inactive
same,outcome,[15],inactive
same,outcome,[16],inactive
C=CC(=O)OCCCCCCOC(=O)C=C,outcome,[1],inactive
COc1ccc(C(=O)c2ccccc2)c(O)c1,AC50,[1],7.03 µM (active)
